According to paper PMC7862700, “An all-to-all approach to the identification of sequence-specific readers for epigenetic DNA modifications on cytosine”:

How the values were obtained:
Experiment in all cases: DAPPL (digital affinity profiling via proximity ligation, sequencing); 10 mM Tris-HCl pH 7.5, 50 mM NaCl, 1 mM DTT, 4% glycerol, room temperature, 30 min; GST-TFs on glutathione beads, 16-mer random dsDNA library, 0.1% formaldehyde crosslink after washing; high values mean tight binding
FEV = biological target: T1, FEV (Homo sapiens, UniProt Q99581 1-238); conditions: protein: recombinant; tags: N-terminal GST; dsDNA, one strand shown
T1 sequence: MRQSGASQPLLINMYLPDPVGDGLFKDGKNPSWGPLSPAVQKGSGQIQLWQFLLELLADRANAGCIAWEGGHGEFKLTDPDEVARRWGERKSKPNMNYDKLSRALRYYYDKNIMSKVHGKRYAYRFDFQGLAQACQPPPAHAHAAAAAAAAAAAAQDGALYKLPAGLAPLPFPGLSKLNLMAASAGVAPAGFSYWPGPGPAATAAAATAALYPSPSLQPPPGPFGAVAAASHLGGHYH
How it was run: (§1)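 Yeast served to express human transcription factors as GST fusions, which were then captured on glutathione beads and labelled with DNA barcodes. Pooled with a tag-only sample, they were incubated with 200 nmole of a 16-mer random double-stranded DNA library for 30 min at room temperature in Tris/NaCl/DTT/glycerol buffer, washed, crosslinked with 0.1% formaldehyde, ligated by proximity, amplified by PCR and sequenced. Dividing each hexamer's read frequency for a factor by its frequency for the tag-only sample gives the binding signal.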

ETV5 = ETV5 (Homo sapiens, UniProt P41161 1-510); conditions: protein: recombinant; tags: N-terminal GST; dsDNA, one strand shown
ETV5, sequence (P41161 whole entry): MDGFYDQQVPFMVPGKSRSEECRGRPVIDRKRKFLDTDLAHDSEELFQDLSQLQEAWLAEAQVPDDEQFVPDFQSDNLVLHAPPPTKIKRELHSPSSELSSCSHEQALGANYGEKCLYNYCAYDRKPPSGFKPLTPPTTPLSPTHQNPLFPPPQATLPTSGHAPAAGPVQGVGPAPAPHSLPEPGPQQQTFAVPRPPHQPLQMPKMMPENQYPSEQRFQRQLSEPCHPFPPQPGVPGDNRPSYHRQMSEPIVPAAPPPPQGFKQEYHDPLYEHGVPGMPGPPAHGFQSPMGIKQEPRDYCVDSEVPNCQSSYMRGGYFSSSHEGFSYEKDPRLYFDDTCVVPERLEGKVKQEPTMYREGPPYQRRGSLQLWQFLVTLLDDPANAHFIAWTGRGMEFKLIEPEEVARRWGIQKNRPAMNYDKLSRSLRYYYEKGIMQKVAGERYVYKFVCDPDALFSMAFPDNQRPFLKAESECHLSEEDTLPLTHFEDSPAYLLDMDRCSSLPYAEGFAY
How it was run: as §1

HSF1 = HSF1 (Homo sapiens, UniProt Q00613 1-529); conditions: protein: recombinant; tags: N-terminal GST; chain copies: 3; dsDNA, one strand shown
HSF1, sequence (Q00613 whole entry): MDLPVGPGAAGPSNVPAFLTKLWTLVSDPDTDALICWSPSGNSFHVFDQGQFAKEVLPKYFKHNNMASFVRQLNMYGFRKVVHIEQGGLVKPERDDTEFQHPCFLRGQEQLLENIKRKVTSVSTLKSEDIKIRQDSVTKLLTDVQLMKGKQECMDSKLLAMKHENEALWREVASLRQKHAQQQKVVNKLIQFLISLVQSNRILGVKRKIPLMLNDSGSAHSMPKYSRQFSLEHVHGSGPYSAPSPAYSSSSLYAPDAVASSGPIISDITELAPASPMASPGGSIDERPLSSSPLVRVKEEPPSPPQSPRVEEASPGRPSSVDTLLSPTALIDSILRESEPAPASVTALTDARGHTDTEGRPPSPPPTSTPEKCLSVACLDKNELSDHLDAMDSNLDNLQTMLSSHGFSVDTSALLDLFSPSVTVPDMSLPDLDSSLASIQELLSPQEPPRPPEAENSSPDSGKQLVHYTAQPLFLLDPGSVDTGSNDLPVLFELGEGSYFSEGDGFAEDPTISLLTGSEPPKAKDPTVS
How it was run: as §1

SPIC = biological target: T2, SPIC (Homo sapiens, UniProt Q8N5J4 1-248); conditions: protein: recombinant; tags: N-terminal GST; dsDNA, one strand shown
T2 sequence: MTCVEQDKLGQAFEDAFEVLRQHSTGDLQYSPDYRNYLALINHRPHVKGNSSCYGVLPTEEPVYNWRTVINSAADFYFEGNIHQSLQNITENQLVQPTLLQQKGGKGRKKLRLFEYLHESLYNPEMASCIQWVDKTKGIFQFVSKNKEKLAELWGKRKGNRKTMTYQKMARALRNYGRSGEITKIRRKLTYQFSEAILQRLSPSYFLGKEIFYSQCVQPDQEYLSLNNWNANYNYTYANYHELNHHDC
How it was run: as §1

ELF4 = ELF4 (Homo sapiens, UniProt Q99607 1-663); conditions: protein: recombinant; tags: N-terminal GST; dsDNA, one strand shown
ELF4, sequence (Q99607 whole entry): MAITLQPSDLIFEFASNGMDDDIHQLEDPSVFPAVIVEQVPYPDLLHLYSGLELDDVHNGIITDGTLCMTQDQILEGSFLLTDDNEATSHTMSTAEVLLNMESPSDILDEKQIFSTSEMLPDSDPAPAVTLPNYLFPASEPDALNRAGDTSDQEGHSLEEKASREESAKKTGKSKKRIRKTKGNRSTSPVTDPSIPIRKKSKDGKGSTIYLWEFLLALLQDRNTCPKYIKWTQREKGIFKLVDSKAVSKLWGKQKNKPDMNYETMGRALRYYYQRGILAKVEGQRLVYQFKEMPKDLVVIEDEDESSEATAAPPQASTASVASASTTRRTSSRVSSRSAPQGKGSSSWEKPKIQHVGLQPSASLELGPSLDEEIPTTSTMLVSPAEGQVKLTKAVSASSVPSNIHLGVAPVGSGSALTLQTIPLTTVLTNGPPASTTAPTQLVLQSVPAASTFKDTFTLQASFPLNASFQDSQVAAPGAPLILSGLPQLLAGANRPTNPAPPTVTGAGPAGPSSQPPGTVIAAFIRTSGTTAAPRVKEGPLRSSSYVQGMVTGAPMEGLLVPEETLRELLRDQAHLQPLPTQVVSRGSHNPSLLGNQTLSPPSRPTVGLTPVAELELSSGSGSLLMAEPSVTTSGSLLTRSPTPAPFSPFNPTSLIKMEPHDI
How it was run: as §1

ELK4 = biological target: T3, ELK4 (Homo sapiens, UniProt P28324-2 1-405); conditions: protein: recombinant; tags: N-terminal GST; dsDNA, one strand shown
T3 sequence: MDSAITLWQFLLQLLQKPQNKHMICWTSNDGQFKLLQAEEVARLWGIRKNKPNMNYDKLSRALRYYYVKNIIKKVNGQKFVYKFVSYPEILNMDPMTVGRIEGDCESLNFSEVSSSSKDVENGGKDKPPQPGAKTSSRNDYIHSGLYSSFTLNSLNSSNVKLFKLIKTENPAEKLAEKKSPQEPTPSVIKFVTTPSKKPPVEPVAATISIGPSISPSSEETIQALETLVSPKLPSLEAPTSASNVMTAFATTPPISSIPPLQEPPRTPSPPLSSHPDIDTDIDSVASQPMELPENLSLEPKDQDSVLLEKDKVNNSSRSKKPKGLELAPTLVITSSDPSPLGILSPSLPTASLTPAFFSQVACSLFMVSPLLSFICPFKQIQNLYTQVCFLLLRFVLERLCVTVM
How it was run: as §1

ETV2 = biological target: T4, ETV2 (Homo sapiens, UniProt O00321 1-342); conditions: protein: recombinant; tags: N-terminal GST; dsDNA, one strand shown
T4 sequence: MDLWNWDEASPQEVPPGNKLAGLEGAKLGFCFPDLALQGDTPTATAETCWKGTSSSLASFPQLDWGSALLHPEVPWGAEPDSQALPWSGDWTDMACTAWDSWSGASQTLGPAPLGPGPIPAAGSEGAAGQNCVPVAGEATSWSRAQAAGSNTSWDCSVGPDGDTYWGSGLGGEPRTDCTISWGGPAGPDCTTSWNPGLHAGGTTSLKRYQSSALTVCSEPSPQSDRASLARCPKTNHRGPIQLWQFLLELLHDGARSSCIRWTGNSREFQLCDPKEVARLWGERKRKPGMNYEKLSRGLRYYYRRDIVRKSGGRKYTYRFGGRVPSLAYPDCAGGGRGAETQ
How it was run: as §1

ELF3 = biological target: T5, ELF3 (Homo sapiens, UniProt P78545 1-371); conditions: protein: recombinant; tags: N-terminal GST; dsDNA, one strand shown
T5 sequence: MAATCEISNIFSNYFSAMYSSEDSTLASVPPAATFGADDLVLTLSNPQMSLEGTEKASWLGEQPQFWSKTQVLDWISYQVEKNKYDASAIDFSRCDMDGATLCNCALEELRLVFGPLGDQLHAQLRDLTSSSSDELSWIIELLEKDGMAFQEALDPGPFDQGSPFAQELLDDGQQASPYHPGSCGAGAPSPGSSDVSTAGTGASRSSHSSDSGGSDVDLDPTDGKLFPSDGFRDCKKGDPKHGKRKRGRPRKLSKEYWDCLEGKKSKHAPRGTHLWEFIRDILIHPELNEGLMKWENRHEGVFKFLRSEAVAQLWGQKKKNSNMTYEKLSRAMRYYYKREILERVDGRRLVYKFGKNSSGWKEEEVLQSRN
How it was run: as §1

CRX = CRX (Homo sapiens, UniProt O43186 1-299); conditions: protein: recombinant; tags: N-terminal GST; dsDNA, one strand shown
CRX, sequence (O43186 whole entry): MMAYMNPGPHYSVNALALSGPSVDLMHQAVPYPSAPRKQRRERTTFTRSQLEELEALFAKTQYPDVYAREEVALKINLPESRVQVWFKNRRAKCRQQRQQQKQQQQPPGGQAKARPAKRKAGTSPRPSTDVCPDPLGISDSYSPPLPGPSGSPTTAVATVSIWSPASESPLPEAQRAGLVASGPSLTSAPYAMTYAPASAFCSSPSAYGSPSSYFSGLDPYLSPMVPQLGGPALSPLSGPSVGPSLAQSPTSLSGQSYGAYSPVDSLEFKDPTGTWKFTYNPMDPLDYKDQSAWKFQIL
How it was run: as §1

ETV1 = ETV1 (Homo sapiens, UniProt P50549 1-477); conditions: protein: recombinant; tags: N-terminal GST; dsDNA, one strand shown
ETV1, sequence (P50549 whole entry): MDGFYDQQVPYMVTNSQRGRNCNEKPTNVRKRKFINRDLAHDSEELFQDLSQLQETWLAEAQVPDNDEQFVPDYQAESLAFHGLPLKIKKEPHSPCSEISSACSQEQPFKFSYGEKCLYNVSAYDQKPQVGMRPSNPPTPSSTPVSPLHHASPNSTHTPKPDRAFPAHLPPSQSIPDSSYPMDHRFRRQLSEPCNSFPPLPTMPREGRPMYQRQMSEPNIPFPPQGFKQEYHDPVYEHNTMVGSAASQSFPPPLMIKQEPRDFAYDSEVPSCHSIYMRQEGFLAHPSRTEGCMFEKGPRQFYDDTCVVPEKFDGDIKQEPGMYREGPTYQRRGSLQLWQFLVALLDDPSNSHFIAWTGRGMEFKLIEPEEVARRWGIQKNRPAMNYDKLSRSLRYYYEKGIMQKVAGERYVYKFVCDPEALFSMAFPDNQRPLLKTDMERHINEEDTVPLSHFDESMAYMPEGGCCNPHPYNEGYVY
How it was run: as §1

ERF = biological target: T6, ERF (Homo sapiens, UniProt P50548 1-548); conditions: protein: recombinant; tags: N-terminal GST; dsDNA, one strand shown
T6 sequence: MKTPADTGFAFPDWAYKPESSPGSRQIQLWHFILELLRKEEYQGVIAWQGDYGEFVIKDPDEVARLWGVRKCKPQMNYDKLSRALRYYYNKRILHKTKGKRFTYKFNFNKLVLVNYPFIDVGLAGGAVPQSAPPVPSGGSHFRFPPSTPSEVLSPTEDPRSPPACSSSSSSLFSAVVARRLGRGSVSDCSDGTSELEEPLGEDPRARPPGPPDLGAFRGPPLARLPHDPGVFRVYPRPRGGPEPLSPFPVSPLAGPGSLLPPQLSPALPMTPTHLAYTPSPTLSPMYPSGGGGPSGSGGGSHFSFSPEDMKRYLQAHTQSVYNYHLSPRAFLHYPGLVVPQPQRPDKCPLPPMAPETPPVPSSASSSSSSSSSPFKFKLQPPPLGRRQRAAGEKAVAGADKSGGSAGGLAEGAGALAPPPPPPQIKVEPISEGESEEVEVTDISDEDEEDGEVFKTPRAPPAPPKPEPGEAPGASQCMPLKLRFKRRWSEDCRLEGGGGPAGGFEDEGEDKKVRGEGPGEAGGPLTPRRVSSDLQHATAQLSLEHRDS
How it was run: as §1

ETV3L = biological target: T7, ETV3L (Homo sapiens, UniProt Q6ZN32 1-361); conditions: protein: recombinant; tags: N-terminal GST; dsDNA, one strand shown
T7 sequence: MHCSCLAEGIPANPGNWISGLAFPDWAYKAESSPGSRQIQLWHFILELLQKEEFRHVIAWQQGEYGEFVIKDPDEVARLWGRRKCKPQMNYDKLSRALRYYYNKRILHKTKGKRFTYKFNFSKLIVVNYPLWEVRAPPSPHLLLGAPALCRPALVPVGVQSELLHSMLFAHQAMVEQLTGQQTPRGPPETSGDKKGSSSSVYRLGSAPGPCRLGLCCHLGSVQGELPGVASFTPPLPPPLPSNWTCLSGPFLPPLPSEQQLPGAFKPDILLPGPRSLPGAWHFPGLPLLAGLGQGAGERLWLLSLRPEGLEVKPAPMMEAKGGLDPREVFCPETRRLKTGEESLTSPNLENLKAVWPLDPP
How it was run: as §1

ETS2 = biological target: T8, ETS2 (Homo sapiens, UniProt P15036 1-469); conditions: protein: recombinant; tags: N-terminal GST; dsDNA, one strand shown
T8 sequence: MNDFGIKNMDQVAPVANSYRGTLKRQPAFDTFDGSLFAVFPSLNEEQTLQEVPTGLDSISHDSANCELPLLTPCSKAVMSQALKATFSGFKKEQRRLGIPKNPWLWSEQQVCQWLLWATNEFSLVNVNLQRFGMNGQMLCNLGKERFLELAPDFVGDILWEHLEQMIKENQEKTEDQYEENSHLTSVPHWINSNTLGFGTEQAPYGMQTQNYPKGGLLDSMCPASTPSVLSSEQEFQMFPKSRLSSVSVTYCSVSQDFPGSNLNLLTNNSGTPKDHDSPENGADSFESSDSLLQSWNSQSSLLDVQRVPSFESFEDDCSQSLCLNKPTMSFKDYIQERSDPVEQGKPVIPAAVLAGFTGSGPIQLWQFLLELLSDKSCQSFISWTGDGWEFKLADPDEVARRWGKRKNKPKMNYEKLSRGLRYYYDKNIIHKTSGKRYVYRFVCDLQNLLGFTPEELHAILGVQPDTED
How it was run: as §1

SPDEF = biological target: T9, SPDEF (Homo sapiens, UniProt O95238 1-335); conditions: protein: recombinant; tags: N-terminal GST; dsDNA, one strand shown
T9 sequence: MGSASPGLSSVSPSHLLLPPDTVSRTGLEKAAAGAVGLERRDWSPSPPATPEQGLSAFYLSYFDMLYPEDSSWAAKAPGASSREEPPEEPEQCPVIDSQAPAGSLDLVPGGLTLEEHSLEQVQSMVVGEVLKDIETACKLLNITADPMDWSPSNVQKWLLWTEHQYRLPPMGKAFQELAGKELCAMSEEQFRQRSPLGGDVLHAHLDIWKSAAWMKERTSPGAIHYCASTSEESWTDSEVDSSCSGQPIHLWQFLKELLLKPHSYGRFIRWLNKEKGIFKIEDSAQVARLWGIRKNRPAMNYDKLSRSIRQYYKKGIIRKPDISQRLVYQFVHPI
How it was run: as §1

ETV7 = biological target: T10, ETV7 (Homo sapiens, UniProt Q9Y603 1-341); conditions: protein: recombinant; tags: N-terminal GST; dsDNA, one strand shown
T10 sequence: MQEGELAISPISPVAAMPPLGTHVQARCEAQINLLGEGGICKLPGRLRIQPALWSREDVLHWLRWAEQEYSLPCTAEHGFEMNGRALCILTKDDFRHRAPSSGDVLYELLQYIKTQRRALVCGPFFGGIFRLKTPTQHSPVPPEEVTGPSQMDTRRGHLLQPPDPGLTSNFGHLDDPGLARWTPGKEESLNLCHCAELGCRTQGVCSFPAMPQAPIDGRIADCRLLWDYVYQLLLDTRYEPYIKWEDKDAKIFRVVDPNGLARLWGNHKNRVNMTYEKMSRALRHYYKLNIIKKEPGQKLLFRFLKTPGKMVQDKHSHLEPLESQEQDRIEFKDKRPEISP
How it was run: as §1

ELF5 = biological target: T11, ELF5 (Homo sapiens, UniProt Q9UKW6-2 1-255); conditions: protein: recombinant; tags: N-terminal GST; dsDNA, one strand shown
T11 sequence: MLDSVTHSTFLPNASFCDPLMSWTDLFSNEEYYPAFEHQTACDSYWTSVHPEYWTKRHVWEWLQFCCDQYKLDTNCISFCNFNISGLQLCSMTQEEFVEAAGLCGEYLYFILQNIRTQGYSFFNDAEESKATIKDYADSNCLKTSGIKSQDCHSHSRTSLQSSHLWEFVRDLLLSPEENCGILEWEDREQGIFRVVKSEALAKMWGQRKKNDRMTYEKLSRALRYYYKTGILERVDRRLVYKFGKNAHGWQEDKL
How it was run: as §1

ETV3 = biological target: T12, ETV3 (Homo sapiens, UniProt P41162-2 1-143); conditions: protein: recombinant; tags: N-terminal GST; dsDNA, one strand shown
T12 sequence: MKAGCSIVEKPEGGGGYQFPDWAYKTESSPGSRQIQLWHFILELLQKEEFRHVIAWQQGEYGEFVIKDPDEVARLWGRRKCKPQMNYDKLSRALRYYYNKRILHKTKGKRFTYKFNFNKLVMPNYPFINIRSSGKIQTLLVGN
How it was run: as §1

ETV6 = ETV6 (Homo sapiens, UniProt P41212 1-452); conditions: protein: recombinant; tags: N-terminal GST; dsDNA, one strand shown
ETV6, sequence (P41212 whole entry): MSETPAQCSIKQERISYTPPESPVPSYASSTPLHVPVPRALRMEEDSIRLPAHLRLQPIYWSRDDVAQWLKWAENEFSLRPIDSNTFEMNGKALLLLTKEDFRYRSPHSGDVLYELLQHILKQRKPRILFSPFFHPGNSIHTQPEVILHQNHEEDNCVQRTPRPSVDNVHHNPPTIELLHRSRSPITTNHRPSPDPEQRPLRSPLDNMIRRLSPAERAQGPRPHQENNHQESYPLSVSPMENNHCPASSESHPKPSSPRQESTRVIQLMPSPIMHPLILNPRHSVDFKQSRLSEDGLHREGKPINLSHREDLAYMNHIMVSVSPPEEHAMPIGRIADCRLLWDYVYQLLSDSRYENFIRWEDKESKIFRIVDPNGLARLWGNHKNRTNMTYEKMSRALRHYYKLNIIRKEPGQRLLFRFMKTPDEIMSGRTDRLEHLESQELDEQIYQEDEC
How it was run: as §1

In the case of ACAAAT, the binding signal (FEV) is reported as 1.16 fold enrichment (6-mer frequency, TF over GST control), the binding signal (ETV5) is reported as 1.16 fold enrichment (6-mer frequency, TF over GST control) and the binding signal (HSF1) is reported as 1.17 fold enrichment (6-mer frequency, TF over GST control). The binding signal (SPIC) was 1.12 fold enrichment (6-mer frequency, TF over GST control), the binding signal (ELF4) was 1.18 fold enrichment (6-mer frequency, TF over GST control) and the binding signal (ELK4) was 1.04 fold enrichment (6-mer frequency, TF over GST control). The binding signal (ETV2) was 1.16 fold enrichment (6-mer frequency, TF over GST control), the binding signal (ELF3) was 1.22 fold enrichment (6-mer frequency, TF over GST control) and the binding signal (CRX) was 1.29 fold enrichment (6-mer frequency, TF over GST control). The binding signal (ETV1) was 1.15 fold enrichment (6-mer frequency, TF over GST control), the binding signal (ERF) was 1.3 fold enrichment (6-mer frequency, TF over GST control) and the binding signal (ETV3L) was 1.15 fold enrichment (6-mer frequency, TF over GST control). The binding signal (ETS2) was 1.16 fold enrichment (6-mer frequency, TF over GST control), the binding signal (SPDEF) was 1.1 fold enrichment (6-mer frequency, TF over GST control) and the binding signal (ETV7) was 1.14 fold enrichment (6-mer frequency, TF over GST control). For the same sequence, the binding signal (ELF5) was 1.13 fold enrichment (6-mer frequency, TF over GST control), the binding signal (ETV3) was 1.1 fold enrichment (6-mer frequency, TF over GST control) and the binding signal (ETV6) was 1.17 fold enrichment (6-mer frequency, TF over GST control).
